Reference: PubChem BioAssay
Calls of active or inactive are those of the source.

Key:
[1] = binders of probe aFSTL3 on microarray, primary screen, stem cell growth factor project, biochemical, small-molecule microarray, fluorescence 635/667 (AID 1064); conditions: higher = more signal;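 further: measures binding of the biotinylated anti-FSTL3 antibody to printed compounds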
[2] = binders from COS7 lysate, DM2A8 probe, primary screen, torsin A project, cell lysate, small-molecule microarray, fluorescence 635/667 (AID 1065); conditions: higher = more signal, COS7 lysate expressing mutant human TOR1A
[3] = binders of probe aFGF2 on microarray, primary screen, stem cell growth factor project, biochemical, small-molecule microarray, fluorescence 635/667 (AID 1067); conditions: higher = more signal;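 further: measures binding of biotinylated aFGF2 protein to printed compounds on slides; z-score merges feature fluorescence and signal-to-noise across triplicate slides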
[4] = binders of probe aFGF10 on microarray, primary screen, stem cell growth factor project, biochemical, small-molecule microarray, fluorescence 635/667 (AID 1071); conditions: higher = more signal;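 further: score merges 667 nm spot intensity and signal to noise from triplicate slides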
[5] = target: Neurogenic locus notch homolog protein 2 (Homo sapiens) (UniProt Q04721); assay: Notch2 binders on small-molecule microarrays, primary screen, biochemical, small-molecule microarray, 635 nm fluorescence, stem cell growth factors (AID 1073); conditions: Notch2 binding, higher = more signal
[6] = target: Pro-neuregulin-1, membrane-bound isoform (Homo sapiens) (UniProt Q02297); assay: NRG1 binders on small-molecule microarrays, primary screen, psychiatric disease protein project, biochemical, small-molecule microarray, fluorescence 635/667 (AID 1075); conditions: NRG1 binding, 635 nm fluorescence, higher = more signal;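 further: score combines 667 nm spot fluorescence with signal to noise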
[7] = tested on: Neuregulin-1 EGF-like domain; assay: binders of neuregulin-1 EGF-like domain, primary screen, biochemical, small-molecule microarray, 635 nm fluorescence (AID 1081); conditions: small-molecule microarray binding, higher = more signal;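 further: binding of the protein to compounds printed on small-molecule microarray slides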
[8] = FRG1 promoter luciferase signal modulators, primary screen, FRG1 inhibition for FSHD, cell-based, C2C12 myotubes, firefly/Renilla luciferase, luminescence (AID 1084); conditions: higher = more signal, called active from +8 up or from −8 down
[9] = binders of probe aFST on microarray, primary screen, stem cell growth factor project, biochemical, small-molecule microarray, fluorescence 635/667 (AID 1086); conditions: higher = more signal;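 further: score merges 667 nm fluorescence with signal-to-noise of each printed compound spot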
[10] = binders of probe aHhip on microarray, primary screen, stem cell growth factor project, biochemical, small-molecule microarray, fluorescence 635/667 (AID 1087); conditions: higher = more signal;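 further: score merges spot fluorescence at 667nm with spot signal to noise ratio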

Chain of Neurogenic locus notch homolog protein 2 (Homo sapiens) (Q04721 whole entry, looked up, canonical isoform): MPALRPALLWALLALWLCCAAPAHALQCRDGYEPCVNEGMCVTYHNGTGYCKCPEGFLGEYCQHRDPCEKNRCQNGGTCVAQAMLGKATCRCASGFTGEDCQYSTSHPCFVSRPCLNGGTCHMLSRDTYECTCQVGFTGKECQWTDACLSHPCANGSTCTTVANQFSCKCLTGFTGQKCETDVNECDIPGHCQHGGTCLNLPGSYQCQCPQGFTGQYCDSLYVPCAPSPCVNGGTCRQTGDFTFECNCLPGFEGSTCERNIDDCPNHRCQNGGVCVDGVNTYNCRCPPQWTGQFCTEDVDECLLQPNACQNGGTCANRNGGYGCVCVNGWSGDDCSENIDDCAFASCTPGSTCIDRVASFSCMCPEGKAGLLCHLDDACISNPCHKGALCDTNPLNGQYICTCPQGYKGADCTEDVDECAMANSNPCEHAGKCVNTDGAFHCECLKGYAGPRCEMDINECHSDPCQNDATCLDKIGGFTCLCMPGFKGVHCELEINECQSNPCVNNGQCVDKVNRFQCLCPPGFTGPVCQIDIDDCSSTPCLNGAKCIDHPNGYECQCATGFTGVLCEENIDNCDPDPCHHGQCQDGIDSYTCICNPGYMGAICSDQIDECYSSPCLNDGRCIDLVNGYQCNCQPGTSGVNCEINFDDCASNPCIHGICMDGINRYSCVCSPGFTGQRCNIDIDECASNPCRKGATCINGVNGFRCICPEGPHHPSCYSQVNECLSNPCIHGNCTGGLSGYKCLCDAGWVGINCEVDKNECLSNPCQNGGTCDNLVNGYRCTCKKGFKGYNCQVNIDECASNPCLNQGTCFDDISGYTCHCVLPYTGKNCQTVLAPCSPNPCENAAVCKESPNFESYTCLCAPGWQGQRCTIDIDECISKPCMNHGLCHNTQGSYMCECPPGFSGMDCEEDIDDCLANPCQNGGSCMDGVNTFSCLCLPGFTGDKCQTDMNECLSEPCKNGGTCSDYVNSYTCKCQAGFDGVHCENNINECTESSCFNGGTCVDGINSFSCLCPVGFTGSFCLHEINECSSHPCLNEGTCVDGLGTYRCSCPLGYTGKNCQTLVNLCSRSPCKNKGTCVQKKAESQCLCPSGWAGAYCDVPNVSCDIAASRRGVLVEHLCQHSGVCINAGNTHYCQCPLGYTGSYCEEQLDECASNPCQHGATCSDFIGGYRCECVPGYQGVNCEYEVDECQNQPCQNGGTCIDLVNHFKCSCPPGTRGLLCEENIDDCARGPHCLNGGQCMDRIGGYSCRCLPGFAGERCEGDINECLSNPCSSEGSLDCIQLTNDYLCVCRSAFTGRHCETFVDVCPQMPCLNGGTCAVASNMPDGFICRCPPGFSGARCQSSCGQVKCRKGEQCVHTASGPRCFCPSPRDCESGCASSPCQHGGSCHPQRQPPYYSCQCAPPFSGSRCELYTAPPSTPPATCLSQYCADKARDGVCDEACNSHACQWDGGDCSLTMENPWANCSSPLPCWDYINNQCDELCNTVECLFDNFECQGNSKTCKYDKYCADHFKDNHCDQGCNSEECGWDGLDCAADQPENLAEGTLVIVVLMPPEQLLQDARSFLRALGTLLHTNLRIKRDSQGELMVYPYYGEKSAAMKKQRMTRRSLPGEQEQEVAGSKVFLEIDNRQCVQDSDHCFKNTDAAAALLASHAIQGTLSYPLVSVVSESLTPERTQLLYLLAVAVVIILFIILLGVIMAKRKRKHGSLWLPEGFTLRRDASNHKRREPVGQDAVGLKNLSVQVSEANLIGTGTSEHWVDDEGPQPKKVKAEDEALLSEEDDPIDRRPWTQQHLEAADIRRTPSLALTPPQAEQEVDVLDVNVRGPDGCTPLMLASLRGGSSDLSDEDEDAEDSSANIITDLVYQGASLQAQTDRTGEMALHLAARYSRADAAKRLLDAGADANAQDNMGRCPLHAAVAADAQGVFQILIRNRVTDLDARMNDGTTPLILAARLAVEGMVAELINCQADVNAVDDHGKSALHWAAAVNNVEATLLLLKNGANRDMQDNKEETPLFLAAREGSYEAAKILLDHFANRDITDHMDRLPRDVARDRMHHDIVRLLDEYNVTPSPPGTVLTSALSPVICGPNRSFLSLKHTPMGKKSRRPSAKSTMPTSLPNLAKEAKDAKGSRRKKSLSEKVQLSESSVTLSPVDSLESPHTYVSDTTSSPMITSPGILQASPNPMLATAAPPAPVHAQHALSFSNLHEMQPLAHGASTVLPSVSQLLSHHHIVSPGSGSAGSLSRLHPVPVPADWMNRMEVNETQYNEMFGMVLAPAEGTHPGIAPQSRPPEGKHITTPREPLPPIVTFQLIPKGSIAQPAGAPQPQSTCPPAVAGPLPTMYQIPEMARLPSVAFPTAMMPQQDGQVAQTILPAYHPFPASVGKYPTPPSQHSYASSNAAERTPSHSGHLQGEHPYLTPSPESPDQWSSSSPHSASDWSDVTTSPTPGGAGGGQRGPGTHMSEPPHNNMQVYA
Chain of Pro-neuregulin-1, membrane-bound isoform (Homo sapiens) (Q02297 whole entry, looked up, the tested form may be a part, canonical isoform): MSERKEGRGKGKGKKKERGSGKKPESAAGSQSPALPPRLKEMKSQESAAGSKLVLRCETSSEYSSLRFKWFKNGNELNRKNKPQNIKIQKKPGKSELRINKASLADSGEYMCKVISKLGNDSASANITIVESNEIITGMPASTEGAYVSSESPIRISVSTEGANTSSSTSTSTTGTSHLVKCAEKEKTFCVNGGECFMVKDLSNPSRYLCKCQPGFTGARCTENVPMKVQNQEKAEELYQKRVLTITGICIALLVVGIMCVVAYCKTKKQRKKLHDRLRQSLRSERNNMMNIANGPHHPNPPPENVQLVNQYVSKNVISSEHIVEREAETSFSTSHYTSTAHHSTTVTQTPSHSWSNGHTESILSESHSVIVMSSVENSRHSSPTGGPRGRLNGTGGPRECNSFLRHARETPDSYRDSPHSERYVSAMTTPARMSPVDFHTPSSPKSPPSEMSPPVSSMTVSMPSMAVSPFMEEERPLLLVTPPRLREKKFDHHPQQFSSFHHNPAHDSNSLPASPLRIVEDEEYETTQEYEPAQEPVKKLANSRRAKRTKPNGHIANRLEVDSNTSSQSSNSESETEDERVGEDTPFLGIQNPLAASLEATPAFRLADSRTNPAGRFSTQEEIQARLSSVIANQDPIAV

CC(C)C[C@@H]1NC(=O)[C@@H]2C[C@H](C(=O)O)[C@H](c3cccc(OCCO)c3)N2C1=O
composite z-score [1]: 0.73 | composite z-score [2]: 0.363 | composite z-score [3]: -0.0403 | composite z-score [4]: -0.276 | composite z-score [5]: -0.475 | composite z-score [6]: 0.402 | composite z-score [7]: 0.643 | z-score [8]: 1.29 (inactive) | composite z-score [9]: -0.235 | composite z-score [10]: -0.264

COc1ccc(CCNC(=O)[C@@]2(C)c3ccccc3C(=O)N(C(C)C)[C@H]2c2ccc(CO)cc2)cc1
composite z-score [1]: -0.182 | composite z-score [2]: 0.39 | composite z-score [3]: 0.0376 | composite z-score [4]: 0.4 | composite z-score [5]: 0.246 | composite z-score [6]: 0.693 | composite z-score [7]: 1.3 | z-score [8]: -0.262 (inactive) | composite z-score [9]: 0.933 | composite z-score [10]: -0.394

C=CCOC(=O)[C@H]1[C@@H]2C(=O)O[C@@H](c3ccccc3)[C@@H](c3ccccc3)N2[C@@H](c2ccc(OCCOC(=O)[C@H]3C[C@H]4C(=O)N[C@@H](CCCC[N+](C)(C)C)C(=O)N4[C@H]3c3ccc(O)cc3)cc2)[C@]12C(=O)Nc1ccc(I)cc12
composite z-score [1]: -0.301 | composite z-score [2]: 1.33 | composite z-score [3]: -0.0904 | composite z-score [4]: -0.333 | composite z-score [5]: -0.295 | composite z-score [6]: 2.05 | composite z-score [7]: 0.595 | z-score [8]: 2.93 (inactive) | composite z-score [9]: -0.333 | composite z-score [10]: 0.6

CCCc1cc2c(n1Cc1cc(F)cc(F)c1)C(C)C1CN(C(=O)c3ccccc3)C(C)(C(=O)OC)C21 (stereo not given)
composite z-score [1]: 1.25 | composite z-score [2]: 1.77 | composite z-score [3]: 0.256 | composite z-score [4]: 0.426 | composite z-score [5]: 1.71 | composite z-score [6]: 1.62 | composite z-score [7]: 1.18 | z-score [8]: 0.0046 (inactive) | composite z-score [9]: 1.58 | composite z-score [10]: 0.441

COc1ccc([Si](C)(C)[C@@H]2[C@@H](CC(=O)N3CCC[C@H]3CO)O[C@]3(C(=O)N(c4ccccc4)c4ccccc43)[C@H]2C)cc1
composite z-score [1]: -0.527 | composite z-score [2]: 0.411 | composite z-score [3]: -0.122 | composite z-score [4]: 0.713 | composite z-score [5]: 0.907 | composite z-score [6]: 0.0499 | composite z-score [7]: 1.11 | z-score [8]: -1.24 (inactive) | composite z-score [9]: 0.552 | composite z-score [10]: 0.21

COc1cc2c(cc1OC)CN(C(=O)[C@@H]1[C@H]3C(=O)O[C@H](c4ccccc4)[C@H](c4ccccc4)N3[C@H](c3ccc(O)cc3)[C@@]13C(=O)Nc1ccccc13)CC2
composite z-score [1]: 0.113 | composite z-score [2]: 0.797 | composite z-score [3]: -0.0614 | composite z-score [4]: 0.257 | composite z-score [5]: 0.171 | composite z-score [6]: 1.03 | composite z-score [7]: 1.16 | z-score [8]: 0.421 (inactive) | composite z-score [9]: 0.0729 | composite z-score [10]: 0.0854

COCCOC(=O)N1C(=O)[C@@]2(c3cc(C#CCCO)ccc31)[C@H](C(=O)N1CCCCCCC1)[C@H]1C(=O)O[C@H](c3ccccc3)[C@H](c3ccccc3)N1[C@@H]2c1ccc(OCCO)cc1
composite z-score [1]: 3.17 | composite z-score [2]: 0.912 | composite z-score [3]: 0.68 | composite z-score [4]: 0.395 | composite z-score [5]: 1.25 | composite z-score [6]: 1.01 | composite z-score [7]: 1.18 | z-score [8]: -1.07 (inactive) | composite z-score [9]: 2.87 | composite z-score [10]: 0.0111

CN1C(=O)C2C=CC(C(O)C3CC=CCC3)N(N(c3ccccc3)c3ccccc3)C2C1=O (stereo not given)
composite z-score [1]: 0.677 | composite z-score [2]: -0.0811 | composite z-score [3]: 0.0247 | composite z-score [4]: -0.0455 | composite z-score [5]: 0.172 | composite z-score [6]: -0.282 | composite z-score [7]: 0.33 | z-score [8]: -0.654 (inactive) | composite z-score [9]: 0.408 | composite z-score [10]: -0.137

C=C[C@H](CO[Si](CC)(CC)CC)N(Cc1ccc(OC(C)=O)c(OC)c1)S(=O)(=O)c1ccc(Br)cc1
composite z-score [1]: 0.572 | composite z-score [2]: 1.64 | composite z-score [3]: 0.365 | composite z-score [4]: 0.326 | composite z-score [5]: -0.156 | composite z-score [6]: 1.27 | composite z-score [7]: 1.05 | z-score [8]: -2.48 (inactive) | composite z-score [9]: 1.22 | composite z-score [10]: -0.0788

CCC[C@@H]1C[C@@]1(CCC)[C@@H](NS(=O)(=O)c1cccc2cccnc12)c1ccc(Cl)cc1
composite z-score [1]: 0.561 | composite z-score [2]: -0.754 | composite z-score [3]: 0.0367 | composite z-score [4]: 0.0835 | composite z-score [5]: 0.763 | composite z-score [6]: 0.858 | composite z-score [7]: 0.917 | z-score [8]: -3.58 (inactive) | composite z-score [9]: 0.855 | composite z-score [10]: -0.0729

NC(=O)NCC#Cc1ccc2c(c1)[C@]1(C(=O)N2)[C@H](C(=O)Nc2nc3ccccc3s2)[C@H]2C(=O)O[C@H](c3ccccc3)[C@H](c3ccccc3)N2[C@@H]1c1ccccc1OCCO
composite z-score [1]: 1.85 | composite z-score [2]: 0.407 | composite z-score [3]: 0.0863 | composite z-score [4]: 1.01 | composite z-score [5]: 1.03 | composite z-score [6]: 1.57 | composite z-score [7]: 0.406 | z-score [8]: 1.62 (inactive) | composite z-score [9]: 1.39 | composite z-score [10]: -0.0478

COCCOC(=O)N1C(=O)[C@@]2(c3cc(C#CCNC(N)=O)ccc31)[C@H](C(=O)Nc1nc3ccccc3s1)[C@H]1C(=O)O[C@H](c3ccccc3)[C@H](c3ccccc3)N1[C@@H]2c1ccc(OCCO)cc1
composite z-score [1]: 1.02 | composite z-score [2]: 0.103 | composite z-score [3]: 0.0346 | composite z-score [4]: 1.05 | composite z-score [5]: 0.486 | composite z-score [6]: 0.357 | composite z-score [7]: 0.331 | z-score [8]: 6.33 (inactive) | composite z-score [9]: 0.84 | composite z-score [10]: -0.226

O=C1C2C=CC(C(O)Cc3ccccc3)N(n3cnnc3)C2C(=O)N1Cc1ccccc1 (stereo not given)
composite z-score [1]: 0.442 | composite z-score [2]: -0.0532 | composite z-score [3]: 0.038 | composite z-score [4]: 0.426 | composite z-score [5]: 1.43 | composite z-score [6]: 0.489 | composite z-score [7]: 0.984 | z-score [8]: 0.793 (inactive) | composite z-score [9]: 0.307 | composite z-score [10]: -0.186

C=CCN1C(=O)[C@]2(O[C@H](CCn3cc([C@H](O)c4ccccc4)nn3)[C@@H]([Si](C)(C)c3ccc(OC)cc3)[C@@H]2C)c2ccccc21
composite z-score [1]: 0.202 | composite z-score [2]: -0.602 | composite z-score [3]: -0.0894 | composite z-score [4]: -0.264 | composite z-score [5]: -0.439 | composite z-score [6]: 0.093 | composite z-score [7]: -0.0113 | z-score [8]: -0.356 (inactive) | composite z-score [9]: -0.366 | composite z-score [10]: -0.264

CC(C)N1C(=O)C[C@@](C(=O)NCC(F)(F)F)(c2ccc([N+](=O)[O-])cc2)[C@H]1c1ccc(CO)cc1
composite z-score [1]: 0.27 | composite z-score [2]: 0.513 | composite z-score [3]: -0.147 | composite z-score [4]: -0.336 | composite z-score [5]: -0.545 | composite z-score [6]: 0.769 | composite z-score [7]: 0.541 | z-score [8]: -0.468 (inactive) | composite z-score [9]: -0.531 | composite z-score [10]: -0.0994

NCCCCCNC(=O)[C@@H]1C[C@@H]2C(=O)N[C@@H](Cc3ccccc3)C(=O)N2[C@@H]1c1ccc(O)cc1
composite z-score [1]: 0.266 | composite z-score [2]: 0.0499 | composite z-score [3]: 0.0257 | composite z-score [4]: 0.507 | composite z-score [5]: 1.12 | composite z-score [6]: 1.05 | composite z-score [7]: 1.24 | z-score [8]: 0.227 (inactive) | composite z-score [9]: 0.918 | composite z-score [10]: -0.175
